Inconclusive results are not listed. A call without a number means that no potency is given here. The source made the active and inactive calls. Unless noted, the call rests on the fitted dose curve; in most records, active means well fitted curve in the direction sought with a large enough effect; inconclusive means small, poorly fitted or top-dose-only effect, or another doubt; inactive means no such curve, though single readings can be large; an effect the other way counts as inactive or inconclusive.
Assays:
[1] = biological target: ATP-dependent 6-phosphofructokinase (Trypanosoma brucei brucei) (UniProt O15648); experiment: qHTS Assay to Find Inhibitors of T. brucei phosphofructokinase: hit validation (AID 492961);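 further: luminescence reports ADP formed as PFK phosphorylates fructose-6-phosphate with ATP; series mostly up to about 51 µM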
Method in brief: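 Percent activity derived from corrected luminescence, normalized between 0x and 1x enzyme controls, then fitted to concentration-response curves. Conditions: 1.25 nM PFK, 0.1 mM ATP, 0.5 mM F6P, 45 min RT.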

[2] = biological target: Methanococcus maripaludis chaperonin (MmCpn) (UniProt Q6LX38); experiment: High-Throughput Screening for Modulators of Cytosolic Chaperonin Activity: MmCpn Primary Screen (AID 488978);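 further: 50 nM MmCpn enzyme hydrolysing 30 µM ATP at 37 °C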
Method in brief: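 MmCpn at 50 nM final was preincubated 5 min at RT with compound. ATP was then added at 30 uM final for 10 min at 37 C. ADP formed was detected by Transcreener HTRF (665/590 nm).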

[3] = biological target: Transient receptor potential cation channel subfamily V member 1 (Homo sapiens) (UniProt Q8NER1); experiment: HTS Assay for Compounds that Act as Enhancers of the Vanilloid Receptor 1 (AID 488979)
Method in brief: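 TRPV1-expressing cells loaded with Fluo-8 calcium dye; compounds added and calcium influx read kinetically for 3 min (agonist phase), then capsaicin at EC20 added and read 2 min more for enhancement. Fluorescence ex 480/em 520 nm.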

[4] = biological target: Thyrotropin receptor (Homo sapiens) (UniProt P16473); experiment: qHTS Assay for Antagonists of the Thyroid Stimulating Hormone Receptor (AID 488980); further: series mostly up to about 58 µM
Method in brief: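 TSHR-transfected HEK293 cells (2000/well) in HEPES-buffered HBSS with 70 uM RO 20-1724 were stimulated with 4 nM TSH (EC80, final) in the presence of compound. cAMP was measured by HTRF competition after lysis and 30 min at RT.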

[5] = biological target: D(1A) dopamine receptor (Homo sapiens) (UniProt P21728); experiment: HTS Assay for Allosteric Agonists of the Human D1 Dopamine Receptor: Primary Screen for Agonists (AID 488981); further: potency means the concentration at half of the fitted maximal effect
Method in brief: (§1)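 Tetracycline-induced HEK293 T-REx cells force-coupled to calcium signalling were incubated overnight at 30 C and dye-loaded at room temperature. Calcium flux over 180 s after compound addition flagged agonists; a further 180 s read after EC20 dopamine flagged potentiators.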

[6] = biological target: D(1A) dopamine receptor (Homo sapiens) (UniProt P21728); experiment: HTS Assay for Allosteric Agonists of the Human D1 Dopamine Receptor: Primary Screen for Potentiators (AID 488982)
Method in brief: as §1

[7] = Validation screen for small molecules that induce genotoxicity in human embryonic kidney (HEK293T) cells expressing luciferase-tagged ELG1 (AID 493106)
Method in brief: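 HEK293T cells expressing luciferase-tagged ELG1 were exposed to compound or DMSO vehicle for 16 hr at 37 °C, 5% CO2. Genotoxic stress raises ELG1 levels, so increased luciferase signal after ONE-Glo addition and 30 min at room temperature marks hits.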

[8] = biological target: Thyrotropin-releasing hormone receptor (Homo sapiens) (UniProt P34981); experiment: qHTS for Small Molecule Agonists and Allosteric Enhancers of Human TRH Receptor: Validation Screen for Agonists (AID 493127;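 active means calcium activation more than 3 SD above the typical response in the agonist read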;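 further: intracellular calcium rise by fluo-8 fluorescence before TRH EC20 addition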); settings: TRH receptor agonist cell assay; at 2 µM; stronger effect = higher value
Method in brief: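 TRHR-expressing cells were plated overnight in serum-containing medium, then loaded with fluo-8 calcium dye at room temperature for 30 min–1.5 h. After a 10 s baseline, compound was pin-transferred and calcium fluorescence (ex 480/em 530) read kinetically for agonist response.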

[9] = Nrf2 qHTS screen for inhibitors: Validation (AID 493153; active means well fitted inhibition curve with a large enough effect in the main read-out, with a control signal flat, not every such curve was filed as active); settings: viability change: measured here: cytotoxicity max response
Method in brief: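 A549 cells carrying an ARE-driven firefly luciferase reporter, in 5% FBS OPTI-MEM, were treated with compounds in concentration-response for 18-24 h at 37°C. Viability was read by CellTiter-Fluor fluorescence, then Nrf2 activity by luciferase luminescence.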

[10] = qHTS for Inhibitors of Cell Surface uPA Generation: Validation Assay (AID 493164);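 further: RAW 264.7 macrophage cells exposed to compound for 18 h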
Method in brief: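 RAW 264.7, 4000 cells/well, o/n plating; cpd 7-pt 1:5 dilution 2.45 nM–38.3 uM final; 18 h, 37 C/5% CO2; ATP-Lite, 5 s luminescence exposure.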

[11] = biological target: Galactokinase (Homo sapiens) (UniProt P51570); experiment: qHTS Validation Assay for Inhibitors of Human Galactokinase (GALK) (AID 493189)
Method in brief: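 GALK (5 nM) with 35 uM ATP and 100 uM galactose in HEPES pH 8.0 with MgCl2, NaCl, DTT and BSA. Reaction ran 1 h at room temperature. Residual ATP read by Kinase-Glo Plus luminescence.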

[12] = Validation screen for small molecules that induce DNA re-replication in SW480 colon adenocarcinoma cells (AID 504364)
Method in brief: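 SW480 cells seeded at 250 per well were exposed to compound or DMSO for 48 hr at 37 C, 5% CO2, then stained with Hoechst for 40 min. DNA content per nucleus was imaged (405 nm ex, 500-530 nm em).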

[13] = biological target: Peptidyl-prolyl cis-trans isomerase NIMA-interacting 1 (Homo sapiens) (UniProt Q13526); experiment: qHTS Validation Assay to Find Inhibitors of Pin1 (AID 504536; active means well fitted inhibition curve with a large enough effect in the polarisation, with a control signal flat, not every such curve was filed as active; the % refers to the polarisation)
Method in brief: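 Fluorescence polarization competition: compounds (titration) displace HiFluor-488-labeled Pin1-1b peptide from Pin1 (0.3 uM final) in pH 7.5 HEPES buffer with DTT, 10 min at room temperature; %Activity normalized to no-enzyme wells, curves fitted.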

[14] = biological target: Ubiquitin carboxyl-terminal hydrolase 1 (Homo sapiens) (UniProt O94782); experiment: Inhibitors of USP1/UAF1: Pilot qHTS (AID 504865);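 further: rhodamine fluorescence freed from ubiquitin-rhodamine substrate followed over time; top concentration of the series differs between compounds; nearly all actives have a fitted effect of over 35% in size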
Method in brief: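 USP1/UAF1 complex at 1 nM preincubated 15 min at room temperature with compound, then Ub-Rho substrate added at 150 nM final. Fluorescence (480/540 nm) read kinetically in 50 mM HEPES pH 7.8, 0.5 mM EDTA, 1 mM TCEP, 0.1 mg/ml BSA, 0.01% Tween-20.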

[15] = qHTS for Inhibitors of ATXN expression: Validation (AID 588378); further: nearly all actives have a fitted effect of over 75% in size; further: potency means the concentration at half of the fitted maximal effect
Method in brief: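 HEK293 cells carrying ATXN2-firefly luciferase reporter, treated with compound 24 h at 37 °C. Viability read first by CellTiter-Fluor (405/525 nm), then reporter expression by Bright-Glo luminescence; controls were a known ATXN2 expression inhibitor and a luciferase inhibitor.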

[16] = biological target: ATPase family AAA domain-containing protein 5 (Homo sapiens) (UniProt Q96QE3); experiment: Validation screen for small molecules that inhibit ELG1-dependent DNA repair in human embryonic kidney (HEK293T) cells expressing luciferase-tagged ELG1 (AID 493107);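 further: cells co-treated with the DNA-damaging agent 5-fluorouridine alongside compound; series mostly up to about 46 µM; inhibitors lower the ELG1-luciferase luminescence signal; nearly all actives have a fitted effect of over 70% in size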
Method in brief: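 HEK293T cells expressing luciferase-tagged ELG1 were co-treated with 5-fluorouridine and compound or DMSO for 16 hr at 37 °C, 5% CO2. Luciferase activity was then read with ONE-Glo after 30 min at room temperature; suppressed signal indicates blocked ELG1 function.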

Thyrotropin receptor (Homo sapiens), sequence (P16473 whole entry, looked up): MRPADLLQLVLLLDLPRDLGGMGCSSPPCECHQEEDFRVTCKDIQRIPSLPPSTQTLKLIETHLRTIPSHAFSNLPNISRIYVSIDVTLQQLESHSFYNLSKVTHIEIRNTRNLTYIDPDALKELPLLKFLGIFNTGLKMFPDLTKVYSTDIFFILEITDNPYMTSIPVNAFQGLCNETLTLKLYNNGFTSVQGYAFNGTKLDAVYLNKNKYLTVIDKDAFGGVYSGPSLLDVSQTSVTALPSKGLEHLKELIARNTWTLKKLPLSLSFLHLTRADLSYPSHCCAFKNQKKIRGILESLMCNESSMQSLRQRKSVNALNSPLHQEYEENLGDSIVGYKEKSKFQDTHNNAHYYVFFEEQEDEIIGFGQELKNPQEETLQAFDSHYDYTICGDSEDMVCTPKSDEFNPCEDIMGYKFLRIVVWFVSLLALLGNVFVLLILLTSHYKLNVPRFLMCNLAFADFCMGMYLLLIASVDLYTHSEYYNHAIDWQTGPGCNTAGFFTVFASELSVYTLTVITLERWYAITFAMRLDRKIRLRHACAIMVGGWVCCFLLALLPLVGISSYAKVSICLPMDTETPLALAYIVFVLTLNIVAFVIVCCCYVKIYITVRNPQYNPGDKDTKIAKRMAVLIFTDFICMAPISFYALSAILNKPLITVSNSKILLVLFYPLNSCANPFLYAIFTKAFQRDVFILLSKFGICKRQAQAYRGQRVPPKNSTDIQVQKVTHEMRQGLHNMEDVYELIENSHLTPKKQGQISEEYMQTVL
Peptidyl-prolyl cis-trans isomerase NIMA-interacting 1 (Homo sapiens), sequence (Q13526 whole entry, looked up): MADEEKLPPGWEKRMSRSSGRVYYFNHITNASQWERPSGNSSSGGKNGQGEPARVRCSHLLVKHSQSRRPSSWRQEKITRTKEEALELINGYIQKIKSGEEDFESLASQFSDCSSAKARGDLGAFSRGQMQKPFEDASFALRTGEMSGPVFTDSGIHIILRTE
D(1A) dopamine receptor (Homo sapiens), sequence (P21728 whole entry, looked up): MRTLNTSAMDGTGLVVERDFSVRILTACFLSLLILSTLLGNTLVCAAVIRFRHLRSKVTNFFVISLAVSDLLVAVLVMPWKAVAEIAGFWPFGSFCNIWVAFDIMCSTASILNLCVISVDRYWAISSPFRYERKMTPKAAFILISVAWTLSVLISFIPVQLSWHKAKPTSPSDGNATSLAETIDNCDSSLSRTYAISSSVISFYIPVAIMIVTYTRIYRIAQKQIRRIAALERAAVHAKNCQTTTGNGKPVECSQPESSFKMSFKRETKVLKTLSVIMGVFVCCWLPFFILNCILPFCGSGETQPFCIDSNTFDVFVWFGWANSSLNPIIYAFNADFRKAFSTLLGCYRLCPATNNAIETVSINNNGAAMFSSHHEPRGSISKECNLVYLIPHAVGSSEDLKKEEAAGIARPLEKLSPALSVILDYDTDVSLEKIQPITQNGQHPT
ATP-dependent 6-phosphofructokinase (Trypanosoma brucei brucei), sequence (O15648 whole entry, looked up): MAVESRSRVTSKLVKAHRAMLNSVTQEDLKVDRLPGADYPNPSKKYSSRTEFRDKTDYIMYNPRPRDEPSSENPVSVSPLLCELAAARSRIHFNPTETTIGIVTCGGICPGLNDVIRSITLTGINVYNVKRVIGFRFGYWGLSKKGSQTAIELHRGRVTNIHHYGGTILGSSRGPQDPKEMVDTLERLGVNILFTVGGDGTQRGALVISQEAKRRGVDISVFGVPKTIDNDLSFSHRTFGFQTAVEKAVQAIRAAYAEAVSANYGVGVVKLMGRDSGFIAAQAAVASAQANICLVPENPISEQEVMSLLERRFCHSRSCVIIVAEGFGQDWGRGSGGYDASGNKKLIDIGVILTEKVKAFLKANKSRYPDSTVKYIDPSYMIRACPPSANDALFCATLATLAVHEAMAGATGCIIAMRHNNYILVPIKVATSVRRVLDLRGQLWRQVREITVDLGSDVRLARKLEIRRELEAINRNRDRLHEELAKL
Methanococcus maripaludis chaperonin (MmCpn), sequence (Q6LX38 1-543): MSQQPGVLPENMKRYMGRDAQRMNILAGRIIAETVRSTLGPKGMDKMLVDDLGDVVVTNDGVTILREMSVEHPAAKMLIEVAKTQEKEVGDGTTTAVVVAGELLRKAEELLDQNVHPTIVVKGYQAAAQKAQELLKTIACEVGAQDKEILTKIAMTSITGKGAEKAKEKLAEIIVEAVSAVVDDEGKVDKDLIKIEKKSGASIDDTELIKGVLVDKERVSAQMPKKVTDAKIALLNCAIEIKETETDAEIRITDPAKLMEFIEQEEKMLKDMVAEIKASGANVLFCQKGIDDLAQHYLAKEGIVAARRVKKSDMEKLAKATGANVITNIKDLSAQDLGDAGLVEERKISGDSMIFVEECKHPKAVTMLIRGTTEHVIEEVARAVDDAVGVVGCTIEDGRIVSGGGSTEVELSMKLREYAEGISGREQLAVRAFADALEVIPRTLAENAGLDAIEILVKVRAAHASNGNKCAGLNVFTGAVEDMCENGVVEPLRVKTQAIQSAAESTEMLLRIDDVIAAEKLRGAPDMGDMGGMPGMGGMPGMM
ATPase family AAA domain-containing protein 5 (Homo sapiens), sequence (Q96QE3 whole entry, looked up, the tested form may be a part): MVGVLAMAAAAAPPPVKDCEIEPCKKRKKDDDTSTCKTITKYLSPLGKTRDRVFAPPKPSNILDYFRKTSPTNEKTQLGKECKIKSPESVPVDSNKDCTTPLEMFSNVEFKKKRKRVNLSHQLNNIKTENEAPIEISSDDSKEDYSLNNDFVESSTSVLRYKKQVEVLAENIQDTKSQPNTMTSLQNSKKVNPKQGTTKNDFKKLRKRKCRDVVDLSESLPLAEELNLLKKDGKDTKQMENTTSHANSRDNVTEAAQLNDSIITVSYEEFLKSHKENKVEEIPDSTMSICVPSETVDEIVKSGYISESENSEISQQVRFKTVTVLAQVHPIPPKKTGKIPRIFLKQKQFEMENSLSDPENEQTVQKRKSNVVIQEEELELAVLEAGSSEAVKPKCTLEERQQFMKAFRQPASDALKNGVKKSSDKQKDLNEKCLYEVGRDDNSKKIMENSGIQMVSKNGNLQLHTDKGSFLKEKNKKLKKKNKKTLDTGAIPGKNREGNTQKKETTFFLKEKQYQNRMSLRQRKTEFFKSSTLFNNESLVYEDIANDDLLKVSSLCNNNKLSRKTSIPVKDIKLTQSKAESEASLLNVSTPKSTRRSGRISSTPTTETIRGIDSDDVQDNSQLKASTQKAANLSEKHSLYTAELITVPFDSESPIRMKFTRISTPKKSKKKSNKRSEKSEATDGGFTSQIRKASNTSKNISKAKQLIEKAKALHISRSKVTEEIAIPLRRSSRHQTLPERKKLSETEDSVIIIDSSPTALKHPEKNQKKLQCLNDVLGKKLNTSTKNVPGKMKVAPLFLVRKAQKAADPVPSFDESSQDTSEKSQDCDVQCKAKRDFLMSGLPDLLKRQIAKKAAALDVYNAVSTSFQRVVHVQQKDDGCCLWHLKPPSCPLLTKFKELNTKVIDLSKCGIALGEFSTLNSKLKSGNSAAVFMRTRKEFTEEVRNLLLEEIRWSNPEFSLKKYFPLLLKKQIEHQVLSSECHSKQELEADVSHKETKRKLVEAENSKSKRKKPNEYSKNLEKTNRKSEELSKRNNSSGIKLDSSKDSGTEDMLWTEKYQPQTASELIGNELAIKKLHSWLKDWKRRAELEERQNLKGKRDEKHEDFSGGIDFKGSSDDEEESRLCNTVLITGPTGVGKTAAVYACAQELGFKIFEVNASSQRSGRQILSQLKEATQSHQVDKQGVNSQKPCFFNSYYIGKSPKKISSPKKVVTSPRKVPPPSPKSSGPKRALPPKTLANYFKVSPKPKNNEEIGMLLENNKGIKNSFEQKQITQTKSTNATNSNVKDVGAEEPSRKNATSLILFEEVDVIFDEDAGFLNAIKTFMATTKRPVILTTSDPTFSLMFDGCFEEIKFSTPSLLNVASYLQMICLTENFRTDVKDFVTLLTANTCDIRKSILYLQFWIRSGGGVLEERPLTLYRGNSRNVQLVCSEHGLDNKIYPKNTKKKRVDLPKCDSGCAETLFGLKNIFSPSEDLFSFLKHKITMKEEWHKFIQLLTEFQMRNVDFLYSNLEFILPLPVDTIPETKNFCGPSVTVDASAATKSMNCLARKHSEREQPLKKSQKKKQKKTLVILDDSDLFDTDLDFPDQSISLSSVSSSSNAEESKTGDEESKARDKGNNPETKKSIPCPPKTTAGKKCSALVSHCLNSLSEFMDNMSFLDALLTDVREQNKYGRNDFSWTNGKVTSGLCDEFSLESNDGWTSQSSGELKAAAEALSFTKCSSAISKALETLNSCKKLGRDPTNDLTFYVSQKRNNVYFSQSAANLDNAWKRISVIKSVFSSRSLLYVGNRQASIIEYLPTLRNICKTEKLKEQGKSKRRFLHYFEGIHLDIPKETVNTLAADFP
Galactokinase (Homo sapiens), sequence (P51570 whole entry, looked up): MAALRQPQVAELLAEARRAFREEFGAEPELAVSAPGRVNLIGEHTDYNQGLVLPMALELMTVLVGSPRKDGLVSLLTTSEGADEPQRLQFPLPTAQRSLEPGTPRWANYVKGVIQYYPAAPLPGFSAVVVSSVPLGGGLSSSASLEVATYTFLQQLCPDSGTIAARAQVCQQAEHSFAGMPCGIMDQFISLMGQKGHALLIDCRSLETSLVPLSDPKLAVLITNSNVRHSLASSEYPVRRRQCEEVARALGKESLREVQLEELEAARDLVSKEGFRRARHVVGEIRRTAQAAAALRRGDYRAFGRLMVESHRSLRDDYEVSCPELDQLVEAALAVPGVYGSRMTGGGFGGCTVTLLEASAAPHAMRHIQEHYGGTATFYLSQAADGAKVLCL
Thyrotropin-releasing hormone receptor (Homo sapiens), sequence (P34981 whole entry, looked up): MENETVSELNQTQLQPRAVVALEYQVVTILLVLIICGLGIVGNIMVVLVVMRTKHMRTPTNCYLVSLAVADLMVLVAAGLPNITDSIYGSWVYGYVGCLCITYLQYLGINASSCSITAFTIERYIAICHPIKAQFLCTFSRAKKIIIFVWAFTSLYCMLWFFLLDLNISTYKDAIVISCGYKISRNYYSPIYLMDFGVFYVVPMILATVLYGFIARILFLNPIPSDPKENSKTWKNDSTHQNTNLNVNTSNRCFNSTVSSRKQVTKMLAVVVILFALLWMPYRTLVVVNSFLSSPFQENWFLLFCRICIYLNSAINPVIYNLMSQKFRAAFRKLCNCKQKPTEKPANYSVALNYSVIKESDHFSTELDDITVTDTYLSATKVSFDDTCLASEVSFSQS

Row | Compound | outcome [1] | outcome [2] | outcome [3] | outcome [4] | Potency [5] | outcome [6] | outcome [7] | activation [8] | outcome [9] | viability change [9] [%] | outcome [10] | outcome [11] | outcome [12] | outcome [13] | Potency [14] | Potency [15] | Potency [16]
1 | CCN(CC)CCOc1ccc(C(O)(Cc2ccc(Cl)cc2)c2ccc(C)cc2)cc1 (stereo unspecified) | inactive |  |  |  |  |  |  |  |  |  |  |  |  |  |  |  | 
2 | O=C1CCC(c2ccc(-n3ccnc3)cc2)=NN1 | inactive | inactive | inactive | inactive | inactive | inactive | inactive | 0.188% (inactive) | inactive | 9.43 | inactive | inactive | inactive | inactive | inactive | inactive | 
3 | C[C@@H]1C(=O)NC2=Nc3cccc(Cl)c3CN21 | inactive | inactive | inactive | inactive | inactive | inactive | inactive | 1.06% (inactive) | inactive | 3.84 | inactive | inactive | inactive | inactive | inactive | inactive | inactive
4 | C1CCc2nnnn2CC1 |  | inactive | inactive | inactive | inactive | inactive | inactive | -0.375% (inactive) | inactive | 4.51 | inactive | inactive | inactive | inactive | inactive | inactive | 
5 | C[C@]12CC[C@@H]3c4ccc(O)cc4CC[C@H]3[C@@H]1CC[C@@H]2O | inactive | inactive | inactive | inactive | inactive | inactive | inactive | 4.75% (inactive) | inactive | 1.87 | inactive | inactive | inactive | inactive | inactive | inactive | inactive
6 | CCCC1O[C@@H]2C[C@H]3[C@@H]4CCC5=CC(=O)C=C[C@]5(C)[C@H]4[C@@H](O)C[C@]3(C)[C@]2(C(=O)CO)O1 (stereo partly specified) |  | inactive |  |  | inactive | inactive | inactive |  | inactive | -3.74 | inactive |  |  | inactive | inactive | inactive | inactive
7 | C#C[C@]1(OC(C)=O)CC[C@H]2[C@@H]3CCC4=C[C@@H](OC(C)=O)CC[C@@H]4[C@H]3CC[C@@]21C | inactive |  |  |  |  |  |  |  |  |  |  |  |  |  |  |  | 
8 | CC(C)C[C@H]1C(=O)N2CCC[C@H]2[C@]2(O)O[C@](NC(=O)[C@@H]3C=C4c5cccc6[nH]c(Br)c(c56)C[C@H]4N(C)C3)(C(C)C)C(=O)N12 |  | inactive |  |  | inactive |  |  |  |  |  | inactive |  |  |  |  |  | 
9 | Nc1cc(Cl)c(NC2=NCCN2)c(Cl)c1 | inactive | inactive | inactive | inactive | inactive | inactive | inactive | 1.12% (inactive) | inactive | 1.6 | inactive | inactive | inactive | inactive | inactive | inactive | inactive
10 | Oc1ccc(O)cc1 |  | inactive | inactive | inactive | inactive | inactive | inactive | 0.688% (inactive) | inactive | -9.14 | inactive | inactive | inactive |  | inactive |  | 
11 | O=C(O)c1cc2cc(Cc3cccnc3)ccc2o1 |  | inactive | inactive | inactive | inactive | inactive | inactive | 1.38% (inactive) | inactive | 0.85 | inactive | inactive | inactive | inactive | inactive | inactive | inactive
12 | NCCCC[C@H](N[C@@H](CCc1ccccc1)C(=O)O)C(=O)N1CCC[C@H]1C(=O)O | inactive |  |  |  |  |  |  |  |  |  |  |  |  |  |  |  | 
13 | CNCCC=C1c2ccccc2CCc2ccccc21 | inactive | inactive |  | inactive | 20 µM (active) | inactive | inactive | 0.625% (inactive) |  |  | inactive | inactive | inactive | inactive | inactive | 15.8 µM (active) | 
